The structures appear in SMILES notation. Out of some 1,200 compounds screened, about 60 (5%) were called active. About 1% were inconclusive and are not listed.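 The calls were made as follows: active = Decreasing signal and fitted IC50 at most twice the top valid tested dose; inconclusive = Bad fit or a level curve showing 30 to 70% inhibition; inactive = the rest.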 The list is a sample of the results. Entries with a potency or affinity are not part of this list.

The target of the experiment is NAD-dependent protein deacylase sirtuin-5, mitochondrial (Homo sapiens) (UniProt Q9NXA8). The experiment in a line: sirtuin-5 deacylation blockers, concentration series – biochemical, fluorescence imaging, cherry-pick, set 5, dose response (AID 720591). The following applies: Purified SirT5, succinyl-peptide AMC, trypsin-coupled fluorescence; series mostly up to 15 µM.
Chain of NAD-dependent protein deacylase sirtuin-5, mitochondrial (Homo sapiens) (Q9NXA8 whole entry, looked up): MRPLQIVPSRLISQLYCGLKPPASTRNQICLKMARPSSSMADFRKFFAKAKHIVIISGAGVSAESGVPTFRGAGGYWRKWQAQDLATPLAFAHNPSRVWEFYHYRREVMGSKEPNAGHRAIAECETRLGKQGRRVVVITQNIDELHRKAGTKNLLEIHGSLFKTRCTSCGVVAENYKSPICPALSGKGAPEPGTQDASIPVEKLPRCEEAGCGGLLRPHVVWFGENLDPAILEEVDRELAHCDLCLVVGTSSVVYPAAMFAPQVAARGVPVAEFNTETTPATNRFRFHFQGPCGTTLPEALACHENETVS
For `Cc1ccc(NC(=O)COCC(=O)Nc2ccc(F)cc2)cc1`, the molecule was classed as inactive.
Take `Cc1cccc(OC(=O)Nc2ccc(C(=O)O)c(O)c2)c1`: the molecule was called inactive.
As for `O=C(Nc1ccccc1C(=O)O)c1cc(S(=O)(=O)Nc2ccccc2)ccc1Cl`, the molecule was called inactive.
For `Cc1cc(NC(=O)CCC(=O)N(CCc2ccccc2)C(C(=O)NC2CCCC2)c2ccco2)no1` (stereo unspecified) the value was “inactive”.
`COc1ccc(CCNS(=O)(=O)c2cc3c4c(c2)CC(=O)N4CCC3)cc1`: the outcome was inactive.
Under `Nc1cccc(-c2csc(-n3ncc(C(=O)O)c3C(F)(F)F)n2)c1` stands “inactive”.
Under `O=C(O)c1ccc2c(c1)ncn2C1CCCC1` stands “inactive”; under `Cc1ccnc(NC(=O)CCC(=O)N(Cc2ccco2)C(C(=O)NC(C)C)c2ccc(F)cc2)c1` (stereo unspecified), “inactive”.
`NNC(=O)Cn1c(-c2ccccc2)cc2ccccc21`: the molecule was called inactive.
For `CC(C)(C)OC(=O)N(CCc1ccccc1)Cc1ccc(OCc2cccc(NC(=O)C3CC3)c2)cc1` the value was “inactive”; for `COc1ccc(CCNC(=O)[C@H](C)NC(=O)N2CCn3c2nc2ccccc23)cc1OC`, “inactive”; for `Cc1ccccc1CN1CCN(Cc2ccc3cccc(F)c3n2)CC1CCO` (stereo unspecified), “inactive”.
Under `CNCc1cc(Br)c(OCC(=O)Nc2ccccc2OC)c(OC)c1` stands “inactive”; under `COc1cccc(NC(=O)c2ccccc2)c1`, “inactive”; under `COc1ccc(CC(=O)Nc2ccc(C(=O)NCC(C)C)cc2)cc1`, “inactive”.
Consider `Cc1cc2nc(CSc3ccccc3)cc(=O)n2[nH]1`, for which the call was inactive.
For `CCCCCCCCN1[C@@H](CC(=O)O)c2cc(C(F)(F)F)ccc2S1(=O)=O`, the call was inactive.
Under `Cc1c(Cc2ccc3c(c2)OCO3)sc(NC(=O)c2ccccc2)c1C(N)=O` stands “inactive”.
For `Clc1ccc2nc(CSc3ccccc3)cn2c1` the value was “inactive”.
Under `Cc1cccc2nc(CSc3ccc(Cl)cc3)cn12` stands “inactive”.
As to `Cc1cccc(N(C(=O)c2snc(C(N)=O)c2N)C(C(=O)NCC2CCCO2)c2ccc3ncccc3c2)c1` (stereo unspecified), the call was inactive.
For `O=S(=O)(NCc1ccc2c(c1)OCO2)c1ccccc1F` the value was “inactive”.
For `Cc1cccc(Cl)c1NC(=O)NCCCN1CCCCC1C` (stereo unspecified) the value was “inactive”; for `Cc1ccc(S(=O)(=O)N2CCOCC2)cc1NC(=O)CSc1nnc2n1CCCCC2`, “inactive”; for `CCN(CC)c1ccc(S(=O)(=O)N2CCOCC2)cc1NC(=O)Nc1ccccc1`, “inactive”.
Under `CCOC(=O)C(N)CSC1CC(=O)N(c2ccc(OCC)cc2)C1=O` (stereo unspecified) stands “inactive”.
For the molecule `CCOc1ccc(CN2CCN(C(=O)c3cccc(F)c3)CC2)cc1`, the call was inactive.
Take `CCc1nnc(NC(=O)CCC(=O)N2CCN(c3cc(C)ccc3C)CC2)s1`: the molecule was classed as inactive.
For `Cc1cccc(N2CCN(C(=O)c3ccc4nc[nH]c4c3)CC2)c1C` the value was “inactive”; for `CC1(C(=O)NS(=O)(=O)c2ccccc2Cl)CCN1C(=O)Cc1cccc2ccccc12` (stereo unspecified), “inactive”; for `COc1cc(C(C)=O)ccc1OC(=O)CN1C(=O)c2ccccc2C1=O`, “inactive”.

Source of the values: PubChem BioAssay AID720591 (Broad Institute, 2013).
